Drawing on PubChem BioAssay AID2642 (Johns Hopkins Ion Channel Center, 2010), this text covers B-score for 69 compounds.

In all, about 310,000 compounds went through this assay and about 3,900 (1.3%) were called active. The sample holds actives, similar compounds and a random draw of the others, so the mix is not that of the screen.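 Rule for the calls: active = compounds whose thallium flux B-score, printed positive for inhibition, exceeds three library SD while starting fluorescence stays within three; inactive = the rest.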

The target in the assay is Potassium voltage-gated channel subfamily KQT member 1 (Homo sapiens) (UniProt P51787). Put plainly: KCNQ1 potassium current blockers – cell-based, thallium flux, high-throughput, primary screen (AID 2642).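 Note: channel opened by potassium depolarization with thallium stimulus after 20 min compound exposure.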 The conditions noted are these: CHO-K1 KCNQ1, FluxOR thallium flux fluorescence, at 10 µM; hits give high values.
Chain of Potassium voltage-gated channel subfamily KQT member 1 (Homo sapiens) (P51787 whole entry, looked up): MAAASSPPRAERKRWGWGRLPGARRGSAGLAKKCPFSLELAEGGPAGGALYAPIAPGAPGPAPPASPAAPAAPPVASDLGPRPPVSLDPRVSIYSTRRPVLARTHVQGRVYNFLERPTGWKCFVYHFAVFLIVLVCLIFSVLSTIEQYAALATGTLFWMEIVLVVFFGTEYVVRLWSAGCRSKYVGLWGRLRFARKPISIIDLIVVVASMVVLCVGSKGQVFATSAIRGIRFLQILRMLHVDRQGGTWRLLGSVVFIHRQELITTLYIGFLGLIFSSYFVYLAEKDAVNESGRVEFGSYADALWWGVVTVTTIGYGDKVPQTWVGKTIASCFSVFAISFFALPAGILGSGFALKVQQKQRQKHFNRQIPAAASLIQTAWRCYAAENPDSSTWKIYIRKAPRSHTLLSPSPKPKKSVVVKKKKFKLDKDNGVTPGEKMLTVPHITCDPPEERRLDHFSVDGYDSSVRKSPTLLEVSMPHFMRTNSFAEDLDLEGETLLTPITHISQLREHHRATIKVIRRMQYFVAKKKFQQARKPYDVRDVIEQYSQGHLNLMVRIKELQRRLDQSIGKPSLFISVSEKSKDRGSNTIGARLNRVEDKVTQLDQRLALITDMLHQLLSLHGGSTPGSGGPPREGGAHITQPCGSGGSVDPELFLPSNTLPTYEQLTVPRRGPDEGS
With `COc1ccc(CCNS(=O)(=O)c2cccc([N+](=O)[O-])c2)cc1`, the B-score result is “inactive”.
For `Cc1ccc(S(=O)(=O)N(C)C)cc1NC(=O)COC(=O)c1c(C)noc1C` the value was “inactive”; for `COc1ccc2[nH]c(=O)c(C3c4cc(OC)c(OC)cc4CCN3C(=O)c3ccco3)cc2c1` (centres undefined), “inactive”.
On to `Fc1ccc2[nH]c3c(N4CCSCC4)ncnc3c2c1`, for which the B-score is 8 (active).
In the case of `COc1cccc(N(CC(=O)Nc2cccc(N(C)S(C)(=O)=O)c2)S(C)(=O)=O)c1`, the B-score result is “inactive”.
For `Cc1nn(CC(=O)NCCc2ccccc2)c(=O)c2cc3occc3n12` the value was “inactive”; for `Cc1nnc(SC(C(=O)c2ccccc2)c2ccccc2)[nH]c1=O` (centres undefined), “inactive”.
For `CCc1cc(C(=O)OC)c(NC(=O)CC2Sc3ccc(C(F)(F)F)cc3NC2=O)s1` (centres undefined) the value was “inactive”; for `COc1ccc(Cl)cc1NC(=O)C(C)N1CCc2ccccc21` (centres undefined), 7 (active); for `CCOC(=O)c1c(NC(=S)NC)sc2c1CCCC2`, “inactive”.
Regarding `Cn1nc(C(F)(F)F)cc1C(=O)O`, the B-score result was “inactive”.
For `O=C(CS(=O)(=O)c1cn(Cc2ccc(Cl)cc2)c2ccccc12)N1CCOCC1` the value was “inactive”.
With `NC(=O)C1CCN(C(=O)CC2C(=O)NCCN2Cc2cccc(Oc3ccccc3)c2)CC1` (centres undefined), the B-score result was “inactive”.
For `O=C(O)c1ccc(N/N=C/c2cn(-c3ccccc3)nc2-c2cccs2)cc1` the value was “inactive”.
In the case of `COc1ccc(/C=C2\SC(=O)N(CCC(=O)NCCCn3ccnc3)C2=O)cc1`, the B-score result is “inactive”.
For the compound `Cc1cccc(CSc2nnc(NC(=O)CSc3nnc(C)s3)s2)c1`, the B-score entry was “inactive”.
`COc1ccc2c(c1)c(=O)c(C(=O)c1ccc(Cl)cc1)cn2CC(=O)Nc1ccc(F)cc1`: the B-score entry was “inactive”.
Take `CN(C(=O)c1ccccc1)c1nccnc1C#N`: the B-score entry was “inactive”.
With `CCCCn1c(SCc2ncc(-c3ccccc3)o2)nc2cc(S(N)(=O)=O)ccc21`, the B-score result is “inactive”.
`CC(C)(C)Cc1nnc(NC(=O)c2cc(-c3ccccc3)nc3ccccc23)s1`: the B-score was 11 (active).
Turning to `COc1ccc(C(CNC(=O)c2ccc(S(=O)(=O)Nc3ccccc3C)cc2)N2CCOCC2)cc1` (centres undefined), the B-score entry was “inactive”.
Consider `Cc1ccc(C)c(NC(CC(=O)c2ccccc2)C(=O)OCC(=O)c2cccs2)c1` (centres undefined), for which the B-score result is “inactive”.
Consider `O=C1C2C3C=CC(C4CC34)C2C(=O)N1c1nccs1` (centres undefined), for which the B-score entry is “inactive”.
Take `COc1ccccc1C1CC(=O)n2c(nc(-c3ccccc3)c2-c2ccccc2)S1` (centres undefined): the B-score is 7 (active).
Regarding `COCCNC(=O)C(c1ccc(O)cc1)N(C(=O)CCC(=O)Nc1nccs1)c1ccc(C)cc1` (centres undefined), the B-score result is “inactive”.
`COc1cc(/C=C2\CCCc3c2nc2ccccc2c3C(=O)O)cc(Cl)c1O`: the B-score entry was “inactive”.
With `Cc1cc(C)c(S(=O)(=O)N2CCCC2CNC(=O)c2ccc3c(c2)OCO3)c(C)c1` (centres undefined), the B-score entry is “inactive”.
The same measure for `CCOc1ccc(OCCSc2nc3ccccc3n2CC(=O)O)cc1`: “inactive”.
For `Cc1cccc(N2CCN(C(c3ccccc3)c3nnnn3CC3CCCO3)CC2)c1C` (centres undefined) the value was 6 (active); for `COc1cccc(/C=N/NC(=O)c2[nH]nc3c2CCc2ccccc2-3)c1O`, “inactive”.
Consider `COc1ccc(CCNC(=O)C(=O)NCC2OCCN2S(=O)(=O)c2ccc(OC)c(C)c2)cc1` (centres undefined), for which the B-score result is “inactive”.
For `CCOc1ccc(N/C(N)=N/c2nc(C)c(C)c(=O)[nH]2)cc1` the value was “inactive”; for `Cc1cc(O)ccc1NC1=CC(=O)CC(C)(C)C1`, “inactive”; for `CCN(CC)CCn1cnc2c1c(=O)[nH]c(=O)n2Cc1ccccc1`, “inactive”.
Regarding `COc1ccc(Cc2nnc(SCC(=O)Nc3ccc(C)c(C)c3)o2)cc1OC`, the B-score result was “inactive”.
Regarding `COC(=O)c1c(NC(=O)COC(=O)[C@@H](NS(=O)(=O)c2ccccc2)C(C)C)sc2c1CCC2`, the B-score entry is “inactive”.
With `O=C(Nn1c(SCc2ccc([N+](=O)[O-])cc2)nc2ccccc2c1=O)c1ccc(F)cc1`, the B-score is 9 (active).
As for `C=CCn1nc(-c2ccccc2)c2c(C)onc2c1=O`, the B-score entry is “inactive”.
As to `Cc1ccc(-c2nn(-c3ccccc3)cc2/C=N/NC(=O)c2ccc3c(c2)OCO3)cc1`, the B-score is 6 (active).
For `Cc1cc(C)c(NC(=S)N2CCCC2C(=O)O)c(C)c1` (centres undefined) the value was “inactive”.
Turning to `CCCc1nn2c(=O)cc(CSCC(=O)Nc3cccc(C)c3)nc2s1`, the B-score result was “inactive”.
On to `CCN(c1ccc(NC(=O)COC(=O)CCc2nc3ccccc3n2-c2ccccc2)cc1)C(C)C`, for which the B-score entry was “inactive”.
On to `CCCCN1C(=O)c2ccc(C(=O)Nc3ccc(S(=O)(=O)N(C)C)cc3)cc2C1=O`, for which the B-score entry is “inactive”.
`Cc1noc(C)c1CSCC(=O)N(CCC(C)C)c1c(N)n(Cc2ccccc2)c(=O)[nH]c1=O`: the B-score result is “inactive”.
Take `O=C(COc1ccc(S(=O)(=O)N2CCOCC2)cc1Cl)N1CCOCC1`: the B-score result was “inactive”.
As to `O=C(NCC(c1ccco1)N1CCc2ccccc21)c1cccc(F)c1` (centres undefined), the B-score entry was “inactive”.
In the case of `COCn1c(C(O)c2ccccc2)cc2ccccc21` (centres undefined), the B-score result is “inactive”.
For `CN(c1ccc(OCC(=O)O)cc1)S(=O)(=O)c1ccc2ccccc2c1` the value was “inactive”; for `O=C(Nc1cccc(F)c1)NC1CCCCCCC1`, “inactive”.
As for `O=C(CCC(=O)c1cccs1)Nc1nc2ccccc2s1`, the B-score result is “inactive”.
For `CCOC(=O)N1CCN(C(=O)c2ccc3c(c2)N(Cc2ccc(C)cc2)CCS3)CC1` the value was “inactive”; for `O=C(Nc1nc2ccc([N+](=O)[O-])cc2s1)c1ccc(S(=O)(=O)N2CCCc3ccccc32)cc1`, 9 (active).
The same measure for `CC1CCC2(CC1)NC(=O)N(CC(=O)c1ccc3c(c1)OCO3)C2=O` (centres undefined): “inactive”; for `NS(=O)(=O)c1cc2c(cc1Cl)NC(C(Cl)Cl)NS2(=O)=O` (centres undefined): “inactive”.
`NC(=O)c1ccc(NC(=O)COC(=O)c2c3c(nc4ccccc24)/C(=C\c2ccc4c(c2)OCO4)CCC3)cc1`: the B-score was 7 (active).
For the compound `CCCNC(=O)c1ccc(N2CCC3(CC2)CC(c2cccc(Br)c2)=NO3)c(NC(=O)c2ccco2)c1`, the B-score is 6 (active).
For the compound `COc1ccccc1N1N=C(c2cccs2)CC1c1ccccc1` (centres undefined), the B-score entry is “inactive”.
Turning to `Cc1ccccc1C(=O)NCC(c1ccco1)N1CCc2ccccc21` (centres undefined), the B-score result is “inactive”.
`Cc1ccccc1Cn1c2ccccc2c2cnn(CC(=O)NCc3ccco3)c(=O)c21`: the B-score result was “inactive”.
Regarding `COc1ccc(-c2oc(/N=C/N3CCCC3)c(C#N)c2-c2ccc(OC)cc2)cc1`, the B-score entry is “inactive”.
Consider `CC1=NN(C(C)C)C(=O)C1`, for which the B-score entry was “inactive”.
Take `COc1cc(N2C(=O)c3ccccc3C2=O)c(Cl)cc1C(=O)OCC(=O)N1CCOCC1`: the B-score result was “inactive”.
For the compound `Cc1cc(C)cc(NC(=O)NC2CCCCCCC2)c1`, the B-score is 7 (active).
`O=c1onc(-c2c(F)cccc2F)n1-c1ccccc1Cl`: the B-score entry was “inactive”.
With `CC(=O)Nc1ccc(C(=O)N(C2=NC(C)CS2)c2ccc(Cl)cc2)cc1` (centres undefined), the B-score result was “inactive”.
For the compound `CC(=O)Nc1ccc(S(=O)(=O)Nc2ccc(-c3ccc4nnc(C)n4n3)cc2)cc1`, the B-score entry was “inactive”.
With `CN1CCc2ccccc2C1Cc1ccccc1NC(=O)c1sc2ccccc2c1Cl` (centres undefined), the B-score entry was “inactive”.
For the compound `Cc1cc(C(=O)CCC(=O)NNC(=O)c2ccccc2O)c(C)s1`, the B-score was 6 (active).
On to `Cc1cccc(NC(=O)c2sc(-c3ccccc3)nc2-c2ccc([N+](=O)[O-])cc2)c1`, for which the B-score is 6 (active).
